Data taken from PubChem BioAssay (Tox21).
Results filed as inconclusive are left out. Active and inactive are the calls of the source. The call rests on the fitted dose curve; in most records, active means well fitted cell-killing curve with a large enough effect in the repeat runs; inconclusive means weak or mixed curves, or effect the other way; inactive means flat fitted curve, though single readings scatter.

Assay: qHTS RealTime-Glo MT Cell Viability Assay in HepG2 cells - 0 hour (AID 1224889); further: nearly all actives have a fitted effect of over 50% in size
Settings: RealTime-Glo luminescence; series mostly up to 76.8 µM; activity change, negative = cytotoxicity: at the top concentration
Source text: U.S. Tox21 Program National Center for Advancing Translational Sciences [NCATS] NIH Chemical Genomics Center [NCGC] U.S. Environmental Protection Agency [EPA] National Institutes of Environmental Health Sciences [NIEHS] National Toxicology Program [NTP] U.S. Food and Drug Administration [FDA] Tox21 Assay Overview: Measure of cell viability is critical in the cell-base assay. Analysis of cell viability is necessary for the characterization of cell responses to cytotoxic drugs and environmental stress. A RealTime-Glo MT Cell Viability Assay to monitor cell viability in real time of continues cell culture during 40 hours of compound treatment was used to screen Tox21 10K library compounds in HepG2 cells. The RealTime-Glo MT Cell Viability Assay is a nonlytic, homogeneous, bioluminescent method to measure cell viability in real time using a simple, plate-based method. The assay involves adding NanoLuc luciferase and a cell-permeant prosubstrate to cells in culture. Viable cells reduce the proprietary prosubstrate to generate a substrate for NanoLuc luciferase. This substrate diffuses from cells into the surrounding culture medium, where it is rapidly used by the NanoLuc Enzyme to produce a luminescent signal. The signal correlates with the number of viable cells, making the assay well suited for cytotoxicity studies.
Tox21 Assay Protocol Summary: The mixture of HepG2 cell suspension and reagents were dispensed at 600cells/6 ul/well in 1536-well tissue culture treated black solid bottom plates using a Multidrop dispenser. After the assay plates were incubated at a 37 C/5% CO2 incubator for 5 hours, 23 nL of compounds dissolved in DMSO, positive and negative controls was transferred to the assay plate by a pintool work station. The plates were incubated at 37 C for 40 hours. The luminescence intensity were measured at 0h, 8h, 16h, 24h, 32h and 40h time points using ViewLux plate reader during compound treatment.
On the % scale 0 is the no-effect control and ±100 the full control effect.

Which “activity change, negative = cytotoxicity” value does the source give for `COCC(=O)N(c1c(C)cccc1C)N1CCOC1=O` here?
The value was 6.31% (inactive).

Which “activity change, negative = cytotoxicity” value does the source give for `COc1ccc2c(c1OC)CN1CCc3cc4c(cc3C1C2)OCO4` (stereo not given) here?
Its value is -3.42% [at 35.3 µM] (inactive).

Which “activity change, negative = cytotoxicity” value does the source give for `CCOP(=S)(OCC)SCSc1ccc(Cl)cc1` here?
Its value is -2.09% (inactive).

With `CCSC(=O)N(CC)C1CCCCC1` as the compound, how does the “activity change, negative = cytotoxicity” value read?
Its value is -4.36% (inactive).

Which “activity change, negative = cytotoxicity” value does the source give for `OCCSCSCCO` here?
Its value is 5.45% (inactive).

With `Cc1cc(C)c(C(=O)P(=O)(C(=O)c2c(C)cc(C)cc2C)c2ccccc2)c(C)c1` as the compound, how does the “activity change, negative = cytotoxicity” value read?
The value was -22.5% (inactive).

For `C#CCN1C(=O)COc2cc(F)c(N3C(=O)C4=C(CCCC4)C3=O)cc21`, which “activity change, negative = cytotoxicity” value is on record?
Its value is -3.37% (inactive).

For `CCCCOC(=O)c1ccccc1N`, which “activity change, negative = cytotoxicity” value is on record?
Its value is 17.4% (inactive).

Which “activity change, negative = cytotoxicity” value does the source give for `ClC(Cl)(Cl)C(Cl)(Cl)Cl` here?
The value was 8.26% (inactive).

Which “activity change, negative = cytotoxicity” value does the source give for `OCCBr` here?
The value was 3.64% (inactive).

With `COC(=O)C(C)Oc1ccc(Oc2ccc(Cl)cc2Cl)cc1` (stereo not given) as the compound, how does the “activity change, negative = cytotoxicity” value read?
The value was -0.974% (inactive).

Which “activity change, negative = cytotoxicity” value does the source give for `O=C1OC(=O)C2C1C1(Cl)C(Cl)=C(Cl)C2(Cl)C1(Cl)Cl` (stereo not given) here?
The value was -4.43% (inactive).

Which “activity change, negative = cytotoxicity” value does the source give for `CCOP(=S)(OCC)SCSP(=S)(OCC)OCC` here?
The value was -12% (inactive).

With `CC1CCC(=O)O1` (stereo not given) as the compound, how does the “activity change, negative = cytotoxicity” value read?
The value was 5.67% (inactive).

Which “activity change, negative = cytotoxicity” value does the source give for `N#Cc1c(Cl)cccc1Cl` here?
Its value is 5.57% (inactive).

With `NC(=O)O` as the compound, how does the “activity change, negative = cytotoxicity” value read?
Its value is -1.05% (inactive).

For `O=NN1CCCCC1`, which “activity change, negative = cytotoxicity” value is on record?
The value was -4.13% (inactive).

For `CC(C)(C)C(=O)C(Oc1ccc(Cl)cc1)n1cncn1` (stereo not given), which “activity change, negative = cytotoxicity” value is on record?
Its value is -9.66% (inactive).

Which “activity change, negative = cytotoxicity” value does the source give for `Clc1cccc(N2CCNCC2)c1` here?
The value was 4.1% [at 35.3 µM] (inactive).

For `C[C@]12CC[C@H]3[C@@H](CCC4=CC(=O)CC[C@@]43C)[C@@H]1CC[C@@H]2C(=O)O`, which “activity change, negative = cytotoxicity” value is on record?
Its value is -6.9% [at 35.3 µM] (inactive).

With `CSc1ccc(C(=O)C(C)(C)N2CCOCC2)cc1` as the compound, how does the “activity change, negative = cytotoxicity” value read?
The value was -17.1% (inactive).

With `Nc1ccccc1Cl` as the compound, how does the “activity change, negative = cytotoxicity” value read?
Its value is 2.12% (inactive).

Which “activity change, negative = cytotoxicity” value does the source give for `C[N+](C)=CCl` here?
Its value is 1.03% (inactive).

Which “activity change, negative = cytotoxicity” value does the source give for `CCOC(=O)/C=C(C)/C=C/C[C@@H](C)CCCC(C)C` here?
Its value is -3.24% (inactive).

With `O=P(O)(Oc1ccccc1)Oc1ccccc1` as the compound, how does the “activity change, negative = cytotoxicity” value read?
Its value is 2.64% (inactive).

For `N#CC(O)c1ccccc1` (stereo not given), which “activity change, negative = cytotoxicity” value is on record?
Its value is 1.27% (inactive).

Which “activity change, negative = cytotoxicity” value does the source give for `CNC(=O)Oc1ccccc1C1OCCO1` here?
The value was 0.527% (inactive).

Which “activity change, negative = cytotoxicity” value does the source give for `ClCCCN1CCN(c2cccc(Cl)c2)CC1` here?
Its value is -5.79% [at 35.3 µM] (inactive).

For `CCOC(=O)NC(=S)Nc1ccccc1NC(=S)NC(=O)OCC`, which “activity change, negative = cytotoxicity” value is on record?
The value was 1.38% (inactive).

For `Cc1ncc(CNC(=O)N(CCCl)N=O)c(N)n1`, which “activity change, negative = cytotoxicity” value is on record?
Its value is -5.16% [at 35.3 µM] (inactive).

For `CCC#N`, which “activity change, negative = cytotoxicity” value is on record?
Its value is 2.91% (inactive).

Which “activity change, negative = cytotoxicity” value does the source give for `CCCSP(=S)(OCC)Oc1ccc(Cl)cc1Cl` (stereo not given) here?
The value was -11.9% (inactive).

With `CCCSC(=O)Cl` as the compound, how does the “activity change, negative = cytotoxicity” value read?
The value was 15.6% (inactive).

With `CC(=O)CC(c1ccc(Cl)cc1)c1c(O)c2ccccc2oc1=O` (stereo not given) as the compound, how does the “activity change, negative = cytotoxicity” value read?
The value was -12.2% (inactive).

Which “activity change, negative = cytotoxicity” value does the source give for `Fc1ccc(C2(Cn3cncn3)OC2c2ccccc2Cl)cc1` (stereo not given) here?
The value was -24.5% (inactive).

Which “activity change, negative = cytotoxicity” value does the source give for `CCOP(=S)(OCC)Oc1cc(-c2ccccc2)on1` here?
Its value is -19.9% (inactive).

With `CC1(C(=O)Nc2ccc(O)c(Cl)c2Cl)CCCCC1` as the compound, how does the “activity change, negative = cytotoxicity” value read?
Its value is 6.72% (inactive).

Which “activity change, negative = cytotoxicity” value does the source give for `[O]=[Cd]` here?
The value was -0.135% (inactive).

With `CNC(=O)Oc1ccc(N(C)C)c(C)c1` as the compound, how does the “activity change, negative = cytotoxicity” value read?
Its value is 3.47% (inactive).

Which “activity change, negative = cytotoxicity” value does the source give for `Cc1ncsc1CCCl` here?
Its value is 0.178% [at 35.3 µM] (inactive).
